Measured values as given in ChEMBL document CHEMBL1157539, “Thousands of chemical starting points for antimalarial lead identification” (Nature, 2010).

The compounds below were run on Plasmodium falciparum (assay: GSK_TCMDC: Inhibition of Plasmodium falciparum 3D7 in whole red blood cells, using parasite LDH activity as an index of growth. Test compounds present at 2uM).
Assay type: functional

SMILES | Inhibition
O=C(Nc1cccc(-c2nn3ncccc3c2-c2ccnc(Nc3cccc(-c4cnco4)c3)n2)c1)c1c(F)cccc1F | 97%
Cc1ccc(C2=NNC3(S2)C(=O)Nc2ccc(C)cc23)cc1 (stereo not drawn) | 95%
NC(=O)c1ccccc1Nc1nc(Nc2ccc(N3CCOCC3)cc2)ncc1[N+](=O)[O-].O=C(O)C(F)(F)F | 98%
COc1cc2nc(NCCn3cccn3)nc(NCCc3ccccc3)c2cc1OC | 100%
O=C(NCCN1CCOCC1)c1csc(C2CCCN(C(=O)c3ccc(O)c(-c4cc(Cl)cc(Cl)c4)c3)C2)n1 (stereo not drawn) | 97%
O=[N+]([O-])c1ccccc1/C=N/Nc1ccnc2cc(Cl)ccc12 | 100%
COc1cccc(C(=O)NC(c2ccccc2OC)c2cc(Cl)c3cccnc3c2O)c1 (stereo not drawn) | 91%
CCCc1cc(NCc2ccncc2)nc(Nc2ccc(F)cc2)n1 | 90%
NC(=O)c1ccc(-c2ccc3ccnc(N)c3c2)cc1.O=C(O)C(F)(F)F | 100%
O=C(NCCCN1CCOCC1)c1csc(Nc2ccc(Cl)c(Cl)c2)n1 | 92%
CC1CCN(CCNC(=O)c2ccc3c(=O)n(Cc4ccc(Cl)cc4)c(=S)[nH]c3c2)CC1 | 100%
COc1cccc(-c2cc(C(F)(F)F)n3ncc(C(=O)Nc4cc(Cl)ccc4O)c3n2)c1 | 99%
Cn1nc(-c2cccc(CN[C@@H]3CCc4ccc(O)cc43)c2)c2cnc(NC3CCCC3)nc21 | 100%
Cl.N=C1C=C(N)C(=O)c2ccccc21 | 81%
Cc1cc(NC2CCN(Cc3ccccc3)CC2)nc(NCCCCc2ccccc2)n1 | 100%
Fc1ccc2[nH]c(-c3cccc(-c4ccc(CNCC5CCCO5)cc4)c3)nc2c1.O=C(O)C(F)(F)F (stereo not drawn) | 100%
Cc1ccc(-c2nnc(Nc3ccc(OCC(N)=O)cc3)c3ccccc23)cc1S(=O)(=O)NCC1CCCO1 (stereo not drawn) | 92%
COc1ccccc1CNC(=O)CCn1c(=O)[nH]c2ccsc2c1=O | 85%
O=C1CC(C(=O)Nc2cccc(-c3cccc(-c4nc5ccccc5[nH]4)c3)c2)c2ccccc2N1 (stereo not drawn) | 84%
COCCNCc1ccc(-c2cccc(CN(C(=O)NCCc3ccccc3)C3CCN(Cc4ccccc4)CC3)c2)cc1.O=C(O)C(F)(F)F | 88%

SMILES | Inhibition
Cc1cccc2nc(-c3cccc(-c4ccc(CN5CCC(C(N)=O)CC5)cc4)c3)[nH]c12.O=C(O)C(F)(F)F | 89%
Cc1c(-c2cccc(CNCCc3ccc(Cl)cc3)c2)cnc(N)c1C.Cl | 87%
O=C(CSc1nc(-c2ccccc2Cl)ns1)Nc1cccc(Cl)c1 | 96%
Cc1ccc2[nH]c3c(c2c1)CC(C(=O)NCCC(C)C)NC31CCN(Cc2ccccc2)CC1 (stereo not drawn) | 95%
CCn1c(-c2nc(-c3ccc4c(c3)OCO4)cnc2N)nc2cnccc21 | 100%
CC(=O)Oc1cc(C)ccc1C1CCN(CCCCNC(=O)c2ccc(-c3ccc(C(F)(F)F)cc3)cc2)CC1 | 100%
CCOC(=O)c1cnc2c(OC)cc(OC)c(Cl)c2c1Nc1cccc(C)c1 | 95%
COc1ccc(Cn2c(Nc3cccc(C(F)(F)F)c3)nc3cc(C(=O)NC(C)C)cnc32)cc1Cl | 85%
Cc1cccc(CC2CC(=O)N(c3ccc([N+](=O)[O-])cc3)C2=O)c1 (stereo not drawn) | 95%
COc1ccc(-c2cc(Nc3nc(-c4cccc(Cl)c4)nc4ccccc34)ccn2)cc1 | 100%
CN(C)CCC=C1c2ccccc2Sc2c(O)cc(Cl)cc21.O=C(O)/C=C\C(=O)O | 100%
COc1cc(O)c2c(=O)c(OC)c(-c3cccc(Cl)c3OC3O[C@H](CO)[C@@H](O)[C@H](O)[C@H]3O)oc2c1OC (stereo partly drawn) | 100%
COc1ccc2nccc([C@@H](O)CN3CCC(NCc4ccc(OC)c(NC=O)c4)CC3)c2c1 | 97%
Cc1cccc(NC(=O)NC2CCN(CCCCCNC(=O)/C=C/c3ccc(Cl)c(Cl)c3)CC2)c1 | 100%
CCNc1cc(CC)nc(Nc2ccc(C)cc2)n1 | 100%
Cc1cnc2cc3c(cc2c1N1CCN(C)CC1)NCC3 | 100%
Cc1c(C(=O)N(C)C)sc2c1c(=O)n(Cc1ccccc1)c(=O)n2CC(=O)Nc1ccccc1F | 97%
CNCCNCc1ccc(-c2ccc(-c3nc4cc(F)ccc4[nH]3)s2)cc1.O=C(O)C(F)(F)F | 99%
O=C(/C=C/c1ccc(Cl)c(Cl)c1)NCCCCN1CCCN(C(=O)Nc2cc(Cl)cc(Cl)c2)CC1 | 97%

The compounds below were run on Plasmodium falciparum (assay: GSK_TCMDC: Inhibition of Plasmodium falciparum Dd2 in whole red blood cells, using parasite LDH activity as an index of growth. Test compounds present at 2uM).
Assay type: functional

SMILES | Inhibition
O=C(Nc1cccc(-c2nn3ncccc3c2-c2ccnc(Nc3cccc(-c4cnco4)c3)n2)c1)c1c(F)cccc1F | 98%
Cc1ccc(C2=NNC3(S2)C(=O)Nc2ccc(C)cc23)cc1 (stereo not drawn) | 89%
NC(=O)c1ccccc1Nc1nc(Nc2ccc(N3CCOCC3)cc2)ncc1[N+](=O)[O-].O=C(O)C(F)(F)F | 96%
COc1cc2nc(NCCn3cccn3)nc(NCCc3ccccc3)c2cc1OC | 100%
O=C(NCCN1CCOCC1)c1csc(C2CCCN(C(=O)c3ccc(O)c(-c4cc(Cl)cc(Cl)c4)c3)C2)n1 (stereo not drawn) | 50%
O=[N+]([O-])c1ccccc1/C=N/Nc1ccnc2cc(Cl)ccc12 | 89%
COc1cccc(C(=O)NC(c2ccccc2OC)c2cc(Cl)c3cccnc3c2O)c1 (stereo not drawn) | 36%
CCCc1cc(NCc2ccncc2)nc(Nc2ccc(F)cc2)n1 | 6%
NC(=O)c1ccc(-c2ccc3ccnc(N)c3c2)cc1.O=C(O)C(F)(F)F | 98%
O=C(NCCCN1CCOCC1)c1csc(Nc2ccc(Cl)c(Cl)c2)n1 | 23%
CC1CCN(CCNC(=O)c2ccc3c(=O)n(Cc4ccc(Cl)cc4)c(=S)[nH]c3c2)CC1 | 75%
COc1cccc(-c2cc(C(F)(F)F)n3ncc(C(=O)Nc4cc(Cl)ccc4O)c3n2)c1 | 99%
Cn1nc(-c2cccc(CN[C@@H]3CCc4ccc(O)cc43)c2)c2cnc(NC3CCCC3)nc21 | 76%
Cl.N=C1C=C(N)C(=O)c2ccccc21 | 85%
Cc1cc(NC2CCN(Cc3ccccc3)CC2)nc(NCCCCc2ccccc2)n1 | 60%
Fc1ccc2[nH]c(-c3cccc(-c4ccc(CNCC5CCCO5)cc4)c3)nc2c1.O=C(O)C(F)(F)F (stereo not drawn) | 98%
Cc1ccc(-c2nnc(Nc3ccc(OCC(N)=O)cc3)c3ccccc23)cc1S(=O)(=O)NCC1CCCO1 (stereo not drawn) | 70%
COc1ccccc1CNC(=O)CCn1c(=O)[nH]c2ccsc2c1=O | 75%
O=C1CC(C(=O)Nc2cccc(-c3cccc(-c4nc5ccccc5[nH]4)c3)c2)c2ccccc2N1 (stereo not drawn) | 32%
COCCNCc1ccc(-c2cccc(CN(C(=O)NCCc3ccccc3)C3CCN(Cc4ccccc4)CC3)c2)cc1.O=C(O)C(F)(F)F | 90%

SMILES | Inhibition
Cc1cccc2nc(-c3cccc(-c4ccc(CN5CCC(C(N)=O)CC5)cc4)c3)[nH]c12.O=C(O)C(F)(F)F | 9%
Cc1c(-c2cccc(CNCCc3ccc(Cl)cc3)c2)cnc(N)c1C.Cl | 30%
O=C(CSc1nc(-c2ccccc2Cl)ns1)Nc1cccc(Cl)c1 | 89%
Cc1ccc2[nH]c3c(c2c1)CC(C(=O)NCCC(C)C)NC31CCN(Cc2ccccc2)CC1 (stereo not drawn) | 50%
CCn1c(-c2nc(-c3ccc4c(c3)OCO4)cnc2N)nc2cnccc21 | 98%
CC(=O)Oc1cc(C)ccc1C1CCN(CCCCNC(=O)c2ccc(-c3ccc(C(F)(F)F)cc3)cc2)CC1 | 94%
CCOC(=O)c1cnc2c(OC)cc(OC)c(Cl)c2c1Nc1cccc(C)c1 | 20%
COc1ccc(Cn2c(Nc3cccc(C(F)(F)F)c3)nc3cc(C(=O)NC(C)C)cnc32)cc1Cl | 81%
Cc1cccc(CC2CC(=O)N(c3ccc([N+](=O)[O-])cc3)C2=O)c1 (stereo not drawn) | 1%
COc1ccc(-c2cc(Nc3nc(-c4cccc(Cl)c4)nc4ccccc34)ccn2)cc1 | 17%
CN(C)CCC=C1c2ccccc2Sc2c(O)cc(Cl)cc21.O=C(O)/C=C\C(=O)O | 80%
COc1cc(O)c2c(=O)c(OC)c(-c3cccc(Cl)c3OC3O[C@H](CO)[C@@H](O)[C@H](O)[C@H]3O)oc2c1OC (stereo partly drawn) | 6%
COc1ccc2nccc([C@@H](O)CN3CCC(NCc4ccc(OC)c(NC=O)c4)CC3)c2c1 | 0%
Cc1cccc(NC(=O)NC2CCN(CCCCCNC(=O)/C=C/c3ccc(Cl)c(Cl)c3)CC2)c1 | 21%
CCNc1cc(CC)nc(Nc2ccc(C)cc2)n1 | 24%
Cc1cnc2cc3c(cc2c1N1CCN(C)CC1)NCC3 | 69%
Cc1c(C(=O)N(C)C)sc2c1c(=O)n(Cc1ccccc1)c(=O)n2CC(=O)Nc1ccccc1F | 98%
CNCCNCc1ccc(-c2ccc(-c3nc4cc(F)ccc4[nH]3)s2)cc1.O=C(O)C(F)(F)F | 55%
O=C(/C=C/c1ccc(Cl)c(Cl)c1)NCCCCN1CCCN(C(=O)Nc2cc(Cl)cc(Cl)c2)CC1 | 1%
